Bioassay records (PubChem)
Sampled rows, rich in hits. Any-hit rate of the full collection: about 3.1%.
HIV Env fusion – blocks HIV Env-driven cell-cell fusion. HeLa-JRFL Env/CEM21 cell fusion, luciferase. inhibition, % at 12.3 µM. 360,000 tested, 1.1% active;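 active means mean replicate inhibition score of at least 50 and every replicate individually at or above 50; inconclusive means only one of the two criteria met; inactive means mean below 50 and not all replicates reaching 50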;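 further: 0% = plate neutral controls and 100% = maraviroc near 300 nM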
GSIS activator – primary screen for activators of insulin secretion dependent on glucose, INS-1E cells, GLuc reporter luminescence | INS-1E GLuc reporter insulin secretion, 2-3 h | activation, % at 16.6 µM | 370,000 tested, 0.61% active | AID 743287;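 active means lowest replicate activation of at least 40%, so every replicate reaches that level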;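 further: 0% = median of neutral control wells and 100% = median of IBMX positive control wells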
miR122 inh – miR-122 inhibition in Huh7 cells. 340,000 tested, 0.3% active. AID 602342. Huh7 miR-122 Renilla luciferase sensor, 48 h; neutral wells = 0, positive control = 100. activation (reporter increase), % at 12.5 µM;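 active means mean replicate activation score at least 90 and every replicate individually at or above 90; inconclusive means only one of the two criteria met; inactive means neither criterion met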;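 further: higher luciferase means less miR-122 activity so hits act as miR-122 inhibitors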
C2C12 statin – suppression of simvastatin myotoxicity. C2C12 myotubes + simvastatin, ATP luminescence, 48 h; scaled: DMSO 0, geranylgeraniol control 100. rescue of ATP level, % at 7.49 µM. 330,000 tested, 0.78% active;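 active means mean ATP rescue above about 67%, or every replicate alone reaching that limit, limit read from the data, passing the limit was not always enough; inconclusive means no clear call, values can overlap the other calls; inactive means mean under the limit and some replicate under it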;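 further: myotubes were challenged with 10 µM simvastatin during compound exposure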
EWS-Fli inh – blocks EWS/Fli oncoprotein-driven transcription; AID 651661; inhibition, % at 12.6 µM; 350,000 tested, 0.67% active; A673 NR0B1-luciferase reporter, viability-normalised;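 active means mean inhibition of at least 50% after viability correction, with every replicate also passing that limit; inconclusive means mean reaches 50% but only one of two replicates passes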;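 further: firefly luciferase signal divided by Alamar Blue viability fluorescence both relative to DMSO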
PAX8 inh HTS – inhibitors of PAX8 transcriptional activity in RMG-I cells; RMG-I TPO-luciferase reporter, SteadyGlo, 24 h; 360,000 tested, 1.2% active; AID 652154; inhibition, % at 12.6 µM;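 active means mean replicate inhibition at least 60% with every replicate also reaching 60%; inconclusive means only one of the two criteria is met; inactive means mean below 60% and not all replicates reaching 60%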;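 further: luciferase light reporting Pax8 driven TPO promoter activity; plate controls were median of neutral control wells for no effect and mitoxantrone controls for full effect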
Numbers without * were called inactive; u = inconclusive; x = no result shown; [ ] = remark or other dose.

SMILES	HIV Env fusion	GSIS activator	miR122 inh	C2C12 statin	EWS-Fli inh	PAX8 inh HTS
Cc1cc(NC2CCCC2)n2ncc(-c3ccccc3)c2n1	-200	32	10	-59	62*	-2
COCC(=O)N1CC2(CCN(Cc3nccs3)CC2)c2c(n(C)c3cc(OC)ccc23)[C@H]1CO	x	1	x	x	-3	-10
CCOc1ccc(NS(=O)(=O)c2ccc(NC(=S)NC(=O)CC(C)C)cc2)cc1	x	x	166*	x	x	x
C[C@@H](NC(=O)c1nc[nH]c1C(=O)N[C@@H](Cc1ccccc1)C(=O)OC(C)(C)C)c1ccccc1	32	-43	8	11	0	95*
COc1cccc(C(=O)Nc2ccc3c(c2)C(=O)N(C)C[C@@H](OC)[C@H](C)CN(CCc2ccccc2)[C@H](C)CO3)c1	39[16.7 µM]	-50	x	54	11	71*
CC(C)c1ccc(CNc2nc3nc4c(c(=O)n3[nH]2)CCC4)cc1	2	12	0	111*	4	-6
Cc1ccc(-c2nc(C)sc2CC(=O)OCC(=O)Nc2cccc([N+](=O)[O-])c2)cc1	x	-2	x	x	-4	109*
CCn1c2ccccc2c2cc(/C=C(/C#N)C(N)=S)ccc21	57*	-16	x	x	18	10
Cc1noc(C)c1NC(=O)N(C)C[C@H]1Oc2ccc(NC(=O)CCC(F)(F)F)cc2CC(=O)N([C@H](C)CO)C[C@@H]1C	12[16.7 µM]	15	2[16.7 µM]	-4	-6	-33
Cc1ccc2c(c1)C(c1ccccc1)N(C(=O)c1c(F)cccc1Cl)CC(=O)N2 (configuration not stated)	59*	-6	16	-3	12	4
COc1ccc(OC(F)(F)F)cc1CC1(C)C(=O)Nc2c(Cl)ccc(Cl)c21 (configuration not stated)	x	x	-9	4	x	x
CS(=O)(=O)Nc1ccc(C(=O)NCCSC2CCCCC2)cc1	x	x	-3	x	-13	x
C[C@@H]1CN([C@@H](C)CO)C(=O)c2cc(NS(C)(=O)=O)ccc2O[C@@H](C)CCCCO[C@H]1CN(C)C(=O)Nc1ccc(C(F)(F)F)cc1	x	-23	x	x	x	-33
C=CCn1c(C)cc(C(=O)CN2C(=O)c3ccccc3S2(=O)=O)c1C	x	x	1	-2	x	x
COC(=O)C1=C(C)N(Cc2ccc(C(F)(F)F)cc2)C(=NCc2ccccc2)NC1c1cccc(F)c1 (configuration not stated)	u	671*	x	x	26	101*
NC(=O)c1sc2nccc(Nc3ccccc3)c2c1N	93*	x	21	x	x	x
COCC(=O)Nc1ccc2c(c1)C(=O)N(C)C[C@H](OC)[C@H](C)CN(Cc1cncnc1)[C@@H](C)CO2	x	1	-7[16.7 µM]	6	0	x
Cc1noc(C)c1NC(=O)N(C)C[C@H]1Oc2ccc(NS(=O)(=O)c3ccc(F)cc3)cc2C(=O)N([C@@H](C)CO)C[C@@H]1C	x	19	1[16.7 µM]	10	-1	x
C[C@@H]1CN([C@@H](C)CO)C(=O)Cc2cc(NS(=O)(=O)c3ccc(F)cc3)ccc2O[C@H]1CN(C)S(=O)(=O)c1ccc(F)cc1	15[16.7 µM]	-5	27[16.7 µM]	37	6	-20
COc1ccc(S(=O)(=O)NC2CC3CCC2C3)cc1Br (configuration not stated)	-7	-11	84	4	3	-9
CCCSc1nc(N)c2c3c(sc2n1)CN(C)CC3	x	x	-3	99*	x	x
COc1ccc(S(=O)(=O)Nc2ccc3c(c2)C(=O)N([C@@H](C)CO)C[C@H](C)[C@@H](CN(C)C(=O)Nc2ccc(F)cc2)OCCCC[C@H](C)O3)cc1	19[16.7 µM]	2	-1[16.7 µM]	6	-4	85*
CCc1nn(C(C)C(=O)N2CCN(c3ccc(OC)cc3)CC2)c(=O)c2cc3occc3n12 (configuration not stated)	-112	12	35	-85	55*	46
CCNC(=O)[C@@H]1[C@@H](CO)[C@@H]2Cn3c(ccc(/C=C/c4ccccc4)c3=O)[C@H]1N2CC	x	2	19[16.7 µM]	1	-7	5
Cc1ccc(C(=O)Nc2ccc(C)c(S(=O)(=O)Nc3ccccc3Cl)c2)s1	x	-19	413*	x	1	31
SMILES	HIV Env fusion	GSIS activator	miR122 inh	C2C12 statin	EWS-Fli inh	PAX8 inh HTS
COc1ccc(C2C(C(=O)Nc3cc(OC)c(OC)c(OC)c3)c3ccccc3C(=O)N2C)cc1 (configuration not stated)	-183	14	29	-55	60*	25
CCOC(=O)N1CCN(c2c(NCc3ccc(Cl)cc3)c(=O)c2=O)CC1	-275	-1	12	-63	52*	41
O=C(O)CCCC(=O)Nc1ccccc1Br	x	x	-4	71*	x	x
COc1ccc2c3c(n(C)c2c1)[C@H](CO)N(Cc1ccccc1)CC31CN(C(=O)Nc2cccc(F)c2)C1	-2[16.7 µM]	-5	x	x	4	x
C[C@@H]1CN([C@H](C)CO)C(=O)c2cc(-c3cccc(C#N)c3)cnc2O[C@@H]1CN(C)C(=O)C1CCC1	-61[16.7 µM]	5	-1[16.7 µM]	35	-15	-19
C[C@@H]1CN([C@H](C)CO)C(=O)c2cc(NS(=O)(=O)c3ccc(F)cc3)ccc2O[C@@H](C)CCCCO[C@H]1CN(C)C(=O)Nc1ccc(F)cc1	-129[16.7 µM]	-29	1[16.7 µM]	x	-4	21
COc1cccc(-n2c(=O)c3ccccc3n(CC(=O)NCC3CCCO3)c2=O)c1 (configuration not stated)	2	75*	-2	9	-4	-2
Cc1ccc(S(=O)(=O)Nc2ccc3c(c2)C(=O)N([C@@H](C)CO)C[C@@H](C)[C@@H](CN(C)C(=O)C2CCCCC2)OCCCC[C@@H](C)O3)cc1	30[16.7 µM]	-38	-6[16.7 µM]	x	-13	-23
CN1C(=O)c2cc(NC(=O)Cc3cccs3)ccc2OC[C@@H]2O[C@@H](CC(=O)NCCc3ccncc3)CC[C@@H]21	10[16.7 µM]	4	x	-13	2	-2
O=C(C[C@H]1C[C@H](C(=O)N2CCCCC2)[C@@]2(CCc3ccccc3)c3[nH]c4ccc(Cl)cc4c3CCN2C1=O)NCc1ccco1	18	-6	-2	8	22	73*
FC(F)Oc1ccc(C2=Nn3c(nnc3-c3ccccc3Cl)SC2)cc1OCC1CC1	15	10	-3	22	18	4
C[C@@H]1CCCCO[C@@H](CN(C)Cc2ccncc2)[C@H](C)CN([C@H](C)CO)C(=O)c2cc(NC(=O)Nc3ccccc3)ccc2O1	-20[16.7 µM]	-21	-8[16.7 µM]	x	x	14
Nc1c(C(=O)N2CCOCC2)sc2nc3c(cc12)CCC3	-32	-2	x	x	-100	-80
CN(C)C(=O)C[C@H]1CC[C@H]2[C@@H](COc3ccc(NC(=O)c4ccc(F)c(F)c4)cc3C(=O)N2C)O1	9[16.7 µM]	1	-3[16.7 µM]	15	2	-8
Cc1ccc(CC2(OCCN(C)C)CCC(C(C)(C)C)CC2)cc1 (configuration not stated)	7	750*	x	x	39	x
CO[C@@H](CN(C)S(=O)(=O)c1ccc(Cl)cc1)[C@@H](C)CN([C@H](C)CO)S(=O)(=O)c1cccc(Cl)c1	64*[16.7 µM]	-30	x	-12	10	1
